Measured values published in PubChem BioAssay (Tox21).
Where “and” joins values, the source holds several entries; their conditions need not be identical. Identical values can stand only once. Results filed as inconclusive are left out. Where a call stands in place of a potency, no number is given. Values without a mark were called inactive. Calls of active or inactive are those of the source. Calls come from the whole dose curve; as a rule, active = well fitted cell-killing curve with a large enough effect in the repeat runs; inconclusive = weak or mixed curves, or effect the other way; inactive = flat fitted curve, though single readings scatter.

Test: qHTS assay to identify small molecule agonists of the estrogen receptor beta (ER-beta) signaling pathway - cell viability counter screen (AID 1259380); note: nearly all actives have a fitted effect of over 30% in size
Settings: ER-beta-bla HEK293T viability, CellTiter-Glo luminescence, 16 h; series mostly up to 92.4 µM
Source text: National Center for Advancing Translational Sciences [NCATS]
NIH Chemical Genomics Center [NCGC]
U.S. Environmental Protection Agency [EPA]
National Institutes of Environmental Health Sciences [NIEHS]
National Toxicology Program [NTP]
U.S. Food and Drug Administration [FDA]
Estrogen receptor (ER), a nuclear hormone receptor, plays an important role in development, metabolic homeostasis and reproduction. Two subtypes of ER, ER-alpha and ER-beta, have similar expression patterns with some uniqueness in both types. Endocrine disrupting chemicals (EDCs) and their interactions with steroid hormone receptors like ER causes disruption of normal endocrine function. To identify the compounds that activate ER signaling, an ER beta-UAS-bla GripTite cell line (Life Technologies, Madison, WI, USA) containing a beta-lactamase reporter gene under the control of an UAS response element was used to screen Tox21 10K compound library. The cytotoxicity of the Tox21 compound library against the ER-beta-bla cell line was tested in parallel by measuring the cell viability using CellTiter-Glo assay in the same wells.
Tox21 Assay Protocol Summary:
ER-beta-UAS-bla HEK293T cells were dispensed at 2,000 cells/5 uL of assay medium containing 2% charcoal stripped FBS per well into black wall/clear-bottom 1536-well plates using a Multidrop Combi (ThermoFisher Scientific, Waltham, MA) dispenser. After the assay plates were incubated at a 37C and 5% CO2 for 6 hr, 23 nL of compounds dissolved in DMSO, positive controls or DMSO only was transferred to the assay plate by a Pintool station (Kalypsys, San Diego, CA). The plates were incubated at 37C and 5% CO2 for 16 hr. Then 1 uL of LiveBLAzerTM B/G FRET substrate was added using a BioRAPTR FRD (Flying Reagent Dispenser, Aurora Discovery, San Diego, CA) and then the plates were incubated at room temperature for 2 hours, and fluorescence intensity was measured by an Envision plate reader (PerkinElmer, Shelton, CT). For cell viability readout that measures cytotoxicity, 4 uL/well of CellTiter-Glo reagent was added into the assay plates using a FRD. After 30 min incubation at room temperature, the luminescence intensity in the plates was measured using a ViewLux (PerkinElmer) plate reader.
Potency is the fitted concentration of half-maximal effect.

SMILES	Potency	activity change, negative = cytotoxicity
CCC(Cc1c(I)cc(I)c(N)c1I)C(=O)O (stereo not given)	33.3 µM (active)	–
O=C1CCc2ccccc2O1	inactive	–
C=CCCCCCCCCCC	inactive	–
Nc1ccc(N)c(Cl)c1	61 µM (active) and 61.1 µM (active)	–
COC(=O)C(C)Oc1ccc(Oc2ncc(C(F)(F)F)cc2Cl)cc1 (stereo not given)	inactive	–
NCCN	inactive	–
COCCOCCOCCO	inactive	–
O=C(O)CCCC(=O)O	inactive	–
CC1(C)O[C@@H]2C[C@H]3[C@@H]4C[C@H](F)C5=CC(=O)C=C[C@]5(C)[C@@]4(F)[C@@H](O)C[C@]3(C)[C@]2(C(=O)CO)O1	inactive	–
CN(C)C	inactive	–
CN(C)/N=N/c1nc[nH]c1C(N)=O	inactive	–
Cc1ccc(/C(=C\CN2CCCC2)c2ccccn2)cc1	inactive	–
C/C=C/C(=O)N(CC)c1ccccc1C	inactive	–
CC1(C)OC(=O)NC1=O	inactive	–
CN(C)CCCN1c2ccccc2Sc2ccc(Cl)cc21	19.3 µM (active) and 16.8 µM (active)	–
CCCN1C=CN(C)C1	inactive	–
CC1(C)C(C=C(Cl)Cl)C1C(=O)OCc1cccc(Oc2ccccc2)c1 (stereo not given)	inactive	–
O=C(O)CCCCCCCCCCCC(=O)O	inactive	–
c1ccc2c(c1)[nH]c1ccccc12	inactive	–
COc1ccc(-c2coc3cc(O)cc(O)c3c2=O)cc1	38.6 µM (active)	–

SMILES	Potency	activity change, negative = cytotoxicity
[O-]/[N+](=N\O)c1ccccc1	inactive	–
C[C@]12C=CC(=O)C=C1CC[C@H]1[C@@H]3C[C@@H](O)[C@](O)(C(=O)CO)[C@@]3(C)C[C@H](O)[C@@]12F	inactive	–
O=C(CCCN1CCC(O)(c2ccc(Cl)cc2)CC1)c1ccc(F)cc1	21.7 µM (active) and 23.7 µM (active)	–
Nc1ccc2c(O)cc(S(=O)(=O)O)cc2c1	15.4 µM (active)	–
CC1=CC(C)(C)Nc2ccccc21	inactive	–
CC(C)(C)c1cccc(C(C)(C)C)c1O	inactive	–
C=CC(=O)OCCCC	inactive	–
O=[Se](O)O	–	1.8% [at 19 µM]
C=C[Si](OCCOC)(OCCOC)OCCOC	inactive	–
CCCCCC1C(=O)CCC1CC(=O)OC (stereo not given)	inactive	–
C[N+](C)(C)CCO	inactive	–
[Na+]	inactive	–
C=CC(C)(O)CCC=C(C)C (stereo not given)	inactive	–
CC(=O)[C@@]1(O)CC[C@H]2[C@@H]3C[C@H](C)C4=CC(=O)C=C[C@]4(C)[C@@]3(F)[C@@H](O)C[C@@]21C	inactive	–
Cc1ccc(C(C)(C)C)cc1	inactive	–
CNC[C@H](O)c1ccc(O)c(O)c1	inactive	–
COc1ccc(C(=O)c2ccccc2O)c(O)c1	inactive	–
CC(=O)OC(C)C	inactive	–
Cc1ccc(C)c(O)c1	inactive	–
Cc1ccc(N)c([N+](=O)[O-])c1	inactive	–
